Reference: the supplement of paper PMC3334620
Over roughly 33,000 sequences, “E-score (-0.5 to 0.5)” has its median near -0.016; the highest 2% begin near 0.31. Only a selection was taken, and the highest values are over-represented in it overall.

Target: Cst6 (UniProt P40535)
Assay: PBM E-score (8-mer binding enrichment) (E-score (-0.5 to 0.5)); higher = stronger / more preferred TF binding
Conditions: protein concentration: 200 nM; construct: GST-DNA-binding domain
Method: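 Universal 'all 10-mer' protein binding microarrays (Agilent AMADID 015681) probed with GST-tagged S. cerevisiae TFs (full-length or DBD) made by in vitro transcription/translation (PURExpress), about 100-200 nM. Bound TF was detected with fluorescent anti-GST. Each ungapped 8-mer (which stands for itself and its reverse complement) is scored by the PBM enrichment score (E-score), a modified Wilcoxon-Mann-Whitney statistic from -0.5 to +0.5, computed with the Universal PBM Analysis Suite. Scale: above 0.35 generally sequence-specific binding.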

Chain of UniProt P40535 (P40535 whole entry): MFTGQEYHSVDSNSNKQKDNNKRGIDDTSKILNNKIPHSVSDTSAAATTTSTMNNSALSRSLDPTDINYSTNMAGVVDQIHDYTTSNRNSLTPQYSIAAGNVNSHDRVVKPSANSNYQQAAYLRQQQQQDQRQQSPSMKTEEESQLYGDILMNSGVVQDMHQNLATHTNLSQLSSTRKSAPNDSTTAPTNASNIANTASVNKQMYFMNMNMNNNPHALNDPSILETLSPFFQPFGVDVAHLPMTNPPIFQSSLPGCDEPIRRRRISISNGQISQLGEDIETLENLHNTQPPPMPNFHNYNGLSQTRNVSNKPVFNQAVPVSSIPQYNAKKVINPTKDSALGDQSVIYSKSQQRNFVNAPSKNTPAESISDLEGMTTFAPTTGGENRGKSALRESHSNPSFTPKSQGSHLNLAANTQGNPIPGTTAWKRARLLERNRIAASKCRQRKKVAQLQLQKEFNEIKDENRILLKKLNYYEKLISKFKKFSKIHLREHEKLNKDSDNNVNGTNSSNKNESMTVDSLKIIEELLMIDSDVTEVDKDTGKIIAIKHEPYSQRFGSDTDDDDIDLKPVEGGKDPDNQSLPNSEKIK

Compared with TGACGTCA, CGACGTCC is lower in “PBM E-score” value: 0.5 for the first, -0.0701 for the second.

First: AGACGTCG
Second: AGACGTCT
The “PBM E-score” value of the first is higher: -0.103 for the first, -0.207 for the second.

Compared with CGACGTCG, AGACGTCC is higher in “PBM E-score” value: -0.0227 for the first, -0.00823 for the second.

First: GGACGTGA
Second: GGACGTCA
The “PBM E-score” value of the first is lower: -0.0809 for the first, 0.468 for the second.

Compared with GGTCGTCA, CGACGTCA is higher in “PBM E-score” value: 0.272 for the first, 0.491 for the second.

First: AGACGTCA
Second: GGACGTCC
The “PBM E-score” value of the first is higher: 0.484 for the first, -0.128 for the second.

First: ATTCTGCC
Second: ACATGCAT
The “PBM E-score” value of the first is higher: 0.124 for the first, 0.0333 for the second.

Compared with CAATGGCC, GAGCCAGC is higher in “PBM E-score” value: -0.314 for the first, -0.299 for the second.

Going from ACTTGCCC to ATGTTTCG, the “PBM E-score” value rises from -0.215 to 0.263.

Compared with AGCCCCAC, ATGACACG is higher in “PBM E-score” value: -0.161 for the first, 0.256 for the second.

First: CTGACACA
Second: GTGACACA
The “PBM E-score” value of the first is lower: 0.0411 for the first, 0.322 for the second.

First: ACGACACG
Second: GAGACACA
The “PBM E-score” value of the first is higher: 0.0167 for the first, -0.0694 for the second.

First: ATGACACA
Second: AGACATGG
The “PBM E-score” value of the first is higher: 0.349 for the first, -0.0372 for the second.

First: ACTACCTC
Second: AGCTTGGA
The “PBM E-score” value of the first is higher: 0.0105 for the first, -0.274 for the second.

Compared with ACTGGGCA, CCGATAAA is higher in “PBM E-score” value: -0.16 for the first, 0.0173 for the second.

Going from AAACGCAA to ACACGTCG, the “PBM E-score” value falls from 0.254 to -0.0793.

Compared with TCACGTGA, CCACGTCG is lower in “PBM E-score” value: 0.1 for the first, -0.196 for the second.

Going from TCACGTCA to CCACGTCC, the “PBM E-score” value falls from 0.49 to -0.214.

First: GCACGTTA
Second: CCACGTCA
The “PBM E-score” value of the first is lower: 0.0802 for the first, 0.472 for the second.

Compared with ACACGTCA, TCCCGTCA is lower in “PBM E-score” value: 0.481 for the first, 0.0641 for the second.

Compared with GCACGTCA, ACACGTCT is lower in “PBM E-score” value: 0.459 for the first, 0.0155 for the second.

Going from GCACGTCC to AGGGGGTA, the “PBM E-score” value falls from -0.0855 to -0.392.

First: AGGACTGG
Second: CTCTTAAA
The “PBM E-score” value of the first is lower: -0.203 for the first, 0.112 for the second.

First: AGACAAGG
Second: GGCACGCA
The “PBM E-score” value of the first is lower: -0.181 for the first, -0.0289 for the second.

Going from GGGCGGGA to CAAGAGGC, the “PBM E-score” value rises from -0.0359 to 0.0779.

First: AGTGACGG
Second: AGTGACCA
The “PBM E-score” value of the first is higher: 0.301 for the first, -0.105 for the second.

Going from GGTGACCA to GGTGACGA, the “PBM E-score” value rises from -0.0455 to 0.463.

Compared with GTTGACGA, AGTGACGA is higher in “PBM E-score” value: 0.192 for the first, 0.399 for the second.

Compared with GGAGGCGA, ACTATATG is higher in “PBM E-score” value: -0.154 for the first, 0.0805 for the second.

Compared with ATTATATC, ATTATATA is lower in “PBM E-score” value: 0.327 for the first, 0.239 for the second.

Going from ATTATATG to CTTATATC, the “PBM E-score” value falls from 0.306 to 0.291.

Going from ATTATAAG to AGGAGAAG, the “PBM E-score” value falls from 0.182 to -0.154.

Compared with GAGGCGAA, ATCTAGGA is lower in “PBM E-score” value: 0.0301 for the first, -0.0727 for the second.

Going from ACGGGTCA to GTCTAGAA, the “PBM E-score” value falls from -0.0243 to -0.0503.

First: AATACGCA
Second: GATACGGA
The “PBM E-score” value of the first is higher: 0.124 for the first, 0.111 for the second.

Going from AATACGAC to AATACGTC, the “PBM E-score” value rises from 0.0982 to 0.323.

Going from CATACGTA to AATACGTG, the “PBM E-score” value falls from 0.383 to 0.176.

First: CATACGCA
Second: CATACGAA
The “PBM E-score” value of the first is lower: 0.147 for the first, 0.154 for the second.

Compared with GATACGTA, GATACGCA is lower in “PBM E-score” value: 0.332 for the first, 0.0359 for the second.

Going from AATACGTA to AATACGCC, the “PBM E-score” value falls from 0.344 to 0.104.

Compared with ATTGAGGG, TCAGAGGA is lower in “PBM E-score” value: -0.186 for the first, -0.193 for the second.

Compared with GCAGGAGA, TCCGACGA is higher in “PBM E-score” value: -0.202 for the first, -0.0151 for the second.

Compared with CTGCTAAG, CTATGGCC is higher in “PBM E-score” value: -0.279 for the first, -0.271 for the second.

Going from CCTACGTC to CATACGCC, the “PBM E-score” value falls from 0.305 to 0.156.

Compared with CATACGTC, ATCCCGTG is lower in “PBM E-score” value: 0.405 for the first, 0.0123 for the second.

First: CTCAAAAC
Second: ATTACGAA
The “PBM E-score” value of the first is lower: 0.175 for the first, 0.305 for the second.

First: GTTACGCA
Second: CTTACGCA
The “PBM E-score” value of the first is higher: 0.266 for the first, 0.249 for the second.

First: ATTACGCG
Second: GTTACGAA
The “PBM E-score” value of the first is higher: 0.326 for the first, 0.16 for the second.

Going from ATTACGCC to ATTACGGG, the “PBM E-score” value falls from 0.254 to 0.00617.

Compared with ATTACGAG, ATTACGCA is higher in “PBM E-score” value: 0.235 for the first, 0.398 for the second.
